Activity calls are given as the source filed them.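 The calls were made as follows, unless noted: active = fluorescence slope after compound addition differing from the mean of all screened samples at 99.7% confidence, in either direction; inactive = the rest.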
Experiments:
[1] = inhibitors of TNFa-induced NFkB p65 translocation, primary screen, imaging, HUVEC, MLSMR starter and 10KST1 sets (AID 438;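 active = inhibition above 20% together with a positive visual image hit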;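 also: compound added about 3h40 before a 20 min TNFalpha stimulation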;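 as to inhibition: signal is the nuclear over cytoplasmic p65 intensity ratio per well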); conditions: HUVEC TNFa-induced p65 nuclear translocation; cell count: measured here: nuclei count (cytotoxicity indicator), at 2.08 µM; inhibition: at 2 µM, stronger effect = higher value, 0% TNFa-plus-vehicle, 100% no-TNFa wells
[2] = inhibitors of mutant huntingtin aggregation, primary screen, imaging, exon1htt(103Q)mCFP cells, high-content imaging (AID 483;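 active = visual image review flags a hit and inhibition of aggregation exceeds 20%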;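 also: compound exposure lasted 3 days before fixation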;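 as to nuclei count: percent of the per-plate median nuclei count of sample wells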); conditions: exon1htt(103Q)mCFP cell line, aggregate imaging, at 2 µM; inhibition of aggregation: stronger effect = higher value; nuclei count: measured here: cell count, toxicity
[3] = inhibitors of E-selectin induction by TNFa, primary screen, imaging, HUVEC, immunofluorescence, MLSMR starter and 10KST1 sets (AID 487;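 active = visually confirmed hit in the image check and inhibition above 20%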;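 as to inhibition: signal is fraction of cell area covered by stained E-selectin grains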;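 as to nuclei count: 100% = median nuclei count of all wells on the same plate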); conditions: HUVEC TNFalpha-induced E-selectin immunofluorescence imaging, at 2 µM; inhibition: stronger effect = higher value; nuclei count: measured here: cell number, toxicity
[4] = molecular target: Voltage-gated potassium channel subunit beta-2 (Rattus norvegicus) (UniProt P62483); test: KvBeta enzyme negative modulators, primary screen, biochemical, NADPH fluorescence (AID 622;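 active = fluorescence slope higher than the sample average by over 3 SD, cut at about -0.22 in these data, passing the limit was not always enough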;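 also: slope of raw intensity against log time taken from 70 to 1610 s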); conditions: recombinant KvBeta, 4-cyanobenzaldehyde reduction, at 10 µM, stronger effect = higher value
Chain of Voltage-gated potassium channel subunit beta-2 (Rattus norvegicus) (P62483 whole entry, looked up): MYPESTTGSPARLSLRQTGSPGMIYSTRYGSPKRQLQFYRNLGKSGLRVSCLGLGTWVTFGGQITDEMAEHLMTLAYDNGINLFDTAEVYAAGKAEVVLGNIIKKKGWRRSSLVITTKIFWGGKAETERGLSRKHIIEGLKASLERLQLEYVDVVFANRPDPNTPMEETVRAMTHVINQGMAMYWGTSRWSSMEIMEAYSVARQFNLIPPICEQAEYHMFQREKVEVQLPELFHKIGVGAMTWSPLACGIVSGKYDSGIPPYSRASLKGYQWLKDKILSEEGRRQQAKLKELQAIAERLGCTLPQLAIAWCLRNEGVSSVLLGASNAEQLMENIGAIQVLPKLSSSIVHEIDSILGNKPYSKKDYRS

[5] = molecular target: Voltage-gated potassium channel subunit beta-2 (Rattus norvegicus) (UniProt P62483); test: KvBeta positive modulators, primary screen, biochemical, NADPH fluorescence (AID 623;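 active = NADPH fluorescence slope more negative than the mean of all samples by about 3 SD, 99.7% confidence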;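 also: fluorescence intensity change per second fitted from 20 to 320 s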); conditions: Recombinant KvBeta, NADPH fluorescence decrease slope, 10 min; at 10 µM; stronger effect = lower value
[6] = molecular target: Alpha-2C adrenergic receptor (Homo sapiens) (UniProt P18825); test: modulators of alpha2C/GIRK thallium flux, primary screen, cell-based, HEK293 alpha2C/GIRK1/2 (AID 624); conditions: thallium flux BTC fluorescence, at 10 µM, actives lie on both sides;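 also: slope of fluorescence ratio to pre-addition baseline per second over 15 to 24 s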
Chain of Alpha-2C adrenergic receptor (Homo sapiens) (P18825 whole entry, looked up): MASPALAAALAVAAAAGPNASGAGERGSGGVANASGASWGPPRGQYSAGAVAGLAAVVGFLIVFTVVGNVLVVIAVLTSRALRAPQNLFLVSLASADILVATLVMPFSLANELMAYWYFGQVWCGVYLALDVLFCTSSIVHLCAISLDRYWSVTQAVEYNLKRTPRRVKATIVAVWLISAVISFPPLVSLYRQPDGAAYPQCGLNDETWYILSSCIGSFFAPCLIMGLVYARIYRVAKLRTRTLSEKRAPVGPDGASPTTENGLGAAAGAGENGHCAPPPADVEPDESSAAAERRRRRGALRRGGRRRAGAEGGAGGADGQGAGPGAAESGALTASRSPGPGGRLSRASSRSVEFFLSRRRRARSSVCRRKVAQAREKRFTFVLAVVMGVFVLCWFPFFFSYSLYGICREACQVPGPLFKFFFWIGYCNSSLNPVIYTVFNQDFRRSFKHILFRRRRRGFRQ

[7] = inhibitors of Sendai virus-induced IRF3 signaling, primary screen, TLR/RLR signaling modifier project, cell-based, Sendai virus stimulus, luciferase, 10K MLSCN set (AID 602276;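 active = inhibition at or above 50% at 10 µM; inactive = inhibition below 50%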;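 also: firefly luciferase from ISG56 promoter only with Renilla not read in this screen; 0% = Sendai virus plus DMSO and 100% = medium plus DMSO without virus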); conditions: HEK293 RL24 IRF3 luciferase reporter, at 10 µM, stronger effect = higher value
[8] = inhibitors of poly I:C-induced TLR3 signaling, primary screen, cell-based, poly I:C stimulus, luciferase, 10K MLSCN set (AID 602277;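 active = inhibition of the reporter signal at or above 50%; inactive = inhibition below 50%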); conditions: HEK293-TLR3 RL24 IRF3 luciferase reporter, at 10 µM, stronger effect = higher value

Structure (SMILES)	cell count [1]	inhibition [1]	inhibition of aggregation [2]	nuclei count [2] [%]	inhibition [3]	nuclei count [3] [%]	fluorescence slope [4]	NADPH fluorescence slope [5]	slope [6]	inhibition [7]	inhibition [8]
Cc1ccc(S(=O)(=O)NCCNC(=O)C2CCCNC2=O)cc1 (stereo not drawn)	440	-0.4% (inactive)	-9.8% (inactive)	97.5	-14.7% (inactive)	121	-0.584 (inactive)	-7e-05 (inactive)	0.00341 (inactive)	16.4% (inactive)	12.2% (inactive)
O=c1oc2ccccc2c(O)c1CN1CCCCC1	361	2.9% (inactive)	4.9% (inactive)	48.1	-83.3% (inactive)	117	-0.407 (inactive)	-6.8e-05 (inactive)	0.00535 (inactive)	15.4% (inactive)	8.62% (inactive)
COCCCNC(=O)c1ccc(CS(=O)(=O)c2ccc(OC)cc2)o1	696	-8.1% (inactive)	5.6% (inactive)	101	-54.8% (inactive)	115	-0.519 (inactive)	-5.8e-05 (inactive)	0.00615 (inactive)	7.18% (inactive)	13.8% (inactive)
O=C(Nc1cc(C(F)(F)F)ccc1Cl)C1CCN(c2nnc(-n3cccc3)s2)CC1	329	-2.9% (inactive)	6.1% (inactive)	84.2	-114% (inactive)	126	-0.39 (inactive)	-5.6e-05 (inactive)	0.00662 (inactive)	17.2% (inactive)	9.28% (inactive)
O=C(C1=C(O)C(=O)N(Cc2ccccc2)C1c1ccncc1)c1ccco1 (stereo not drawn)	382	8.3% (inactive)	-3.4% (inactive)	116	-216% (inactive)	143	-0.192 (inactive)	2.5e-06 (inactive)	0.0062 (inactive)	-5.31% (inactive)	2.12% (inactive)
Cc1cc(S(=O)(=O)N2CCN(c3ccccc3C)CC2)ccc1F	651	-8.1% (inactive)	-13.5% (inactive)	103	-131% (inactive)	125	-0.462 (inactive)	1.6e-05 (inactive)	0.00665 (inactive)	14.2% (inactive)	28.2% (inactive)
CCC(=O)Nc1cc(C)c(NC(=O)C23CC4CC(CC(C4)C2)C3)cn1	391	5.2% (inactive)	1% (inactive)	98.8	-11.3% (inactive)	102	-0.479 (inactive)	-3.3e-05 (inactive)	0.00598 (inactive)	1.14% (inactive)	18.1% (inactive)
O=C(NCC1CCCO1)c1ccc(N2CCCCC2)nc1 (stereo not drawn)	684	-11.2% (inactive)	1.5% (inactive)	99.7	-30.2% (inactive)	107	-0.314 (inactive)	2.7e-06 (inactive)	0.00663 (inactive)	-7.44% (inactive)	-103% (inactive)
COC(=O)c1cc(=O)n(Cc2ccc3c(c2)OCO3)c(=Nc2ccccc2)s1	575	2.9% (inactive)	8.9% (inactive)	124	-30.3% (inactive)	107	-0.545 (inactive)	-3.4e-05 (inactive)	0.00623 (inactive)	12.2% (inactive)	27.1% (inactive)
Cn1nc(-c2ccc(N3CCCCC3)c(NC(=O)c3ccco3)c2)c2ccccc2c1=O	672	-15.6% (inactive)	-14.2% (inactive)	62.8	32.2% (inactive)	84.4	-0.5 (inactive)	-5.2e-06 (inactive)	0.00571 (inactive)	13.4% (inactive)	75.2% (active)
C=C(C)COc1ccc(-c2nc(N)ncc2-c2ccc(OC)cc2)c(O)c1	278	-9.5% (inactive)	24.6% (inactive)	69.5	-120% (inactive)	111	-0.433 (inactive)	-2.4e-05 (inactive)	0.00614 (inactive)	5.72% (inactive)	27.1% (inactive)
Nc1[nH]nc2nc(N3CCCC3)nc(-c3ccccc3)c12	341	-9.5% (inactive)	20.6% (inactive)	60.5	-53% (inactive)	117	-0.477 (inactive)	-3.4e-05 (inactive)	0.00548 (inactive)	11.8% (inactive)	18.8% (inactive)
CC(C)COC(=O)C(C#N)c1nc2ccccc2nc1N1CCN(Cc2ccccc2)CC1 (stereo not drawn)	296	4.2% (inactive)	3.4% (inactive)	91.2	17.8% (inactive)	87	-0.425 (inactive)	8.1e-06 (inactive)	0.00589 (inactive)	14.6% (inactive)	7.75% (inactive)
COc1cccc(OCCn2ccnc2)c1	305	-6.6% (inactive)	9.6% (inactive)	82.1	-24.7% (inactive)	120	-0.422 (inactive)	2e-05 (inactive)	0.00692 (inactive)	-8.26% (inactive)	-3.22% (inactive)
O=C1CN(C(=O)COC(=O)C23CC4CC(CC(O)(C4)C2)C3)c2ccccc2N1	649	1.4% (inactive)	8% (inactive)	106	-44.5% (inactive)	102	-0.597 (inactive)	-3.1e-05 (inactive)	0.00543 (inactive)	8.83% (inactive)	27.8% (inactive)
CCC(=O)N1C(=O)CCN(C(C)=O)c2ccccc21	454	11.3% (inactive)	-2.5% (inactive)	109	-39.7% (inactive)	130	-0.381 (inactive)	2.5e-05 (inactive)	0.0091 (inactive)	13.1% (inactive)	20.6% (inactive)
CC12CCC(C(=O)O)(c3nc(C#N)c(C#N)nc31)C2(C)C (stereo not drawn)	437	-4.7% (inactive)	26.3% (inactive)	90.9	-15.3% (inactive)	106	-0.618 (inactive)	-3.8e-05 (inactive)	0.0041 (inactive)	15.9% (inactive)	21.6% (inactive)
CCOC(=O)N1CCC(NC(=O)C2CCC(Cn3c(=O)[nH]c4ccccc4c3=O)CC2)CC1 (stereo not drawn)	609	-0.3% (inactive)	-10.3% (inactive)	105	-89.5% (inactive)	101	-0.546 (inactive)	3.1e-05 (inactive)	0.00617 (inactive)	6.35% (inactive)	20.6% (inactive)
COc1ccc(NC(=O)CSc2nc3c(c(=O)n2-c2ccc(F)cc2)SCC3)c(OC)c1	339	0.6% (inactive)	-14.2% (inactive)	109	-407% (inactive)	114	-0.474 (inactive)	-1.7e-05 (inactive)	0.00491 (inactive)	19.4% (inactive)	26.7% (inactive)
CCCOC(=O)C1[C@H]2C(=O)N(CCCOC)C[C@]23C=C[C@H]1O3 (stereo partly drawn)	706	-12.9% (inactive)	-14.9% (inactive)	112	-21.6% (inactive)	118	-0.605 (inactive)	3.2e-05 (inactive)	0.00864 (inactive)	11.7% (inactive)	15.6% (inactive)
O=C(C1CCCO1)N1CCN(C(c2ccccc2)c2ccccc2)CC1 (stereo not drawn)	412	2.5% (inactive)	10.8% (inactive)	97.1	32.4% (inactive)	117	-0.403 (inactive)	-2.6e-05 (inactive)	0.00589 (inactive)	13.8% (inactive)	27.4% (inactive)
Oc1ccc(Nc2nc(-c3ccc(O)cc3)cs2)cc1	277	15.1% (inactive)	18.9% (inactive)	71.8	-20.5% (inactive)	124	-0.429 (inactive)	-4.3e-05 (inactive)	0.00332 (inactive)	-43% (inactive)	-59.8% (inactive)
Cc1ccc(C(=O)OCC(=O)Nc2ccc3c(c2)OCO3)o1	429	14.6% (inactive)	17.6% (inactive)	99.5	8.1% (inactive)	112	-0.595 (inactive)	-5.5e-05 (inactive)	0.00785 (inactive)	-15.7% (inactive)	-12.9% (inactive)
Nn1cc(-c2ccccc2)nc1SCC(=O)N1CCN(S(=O)(=O)c2ccccc2)CC1	341	-17.9% (inactive)	13.8% (inactive)	102	-23.8% (inactive)	106	-0.421 (inactive)	4.3e-05 (inactive)	0.00477 (inactive)	8.62% (inactive)	12.7% (inactive)
COc1ccc(-c2nc(SC)n(S(=O)(=O)c3ccccc3)n2)cc1	683	-1.9% (inactive)	7.6% (inactive)	99.4	-122% (inactive)	109	-0.476 (inactive)	9.5e-05 (inactive)	0.00851 (inactive)	-26% (inactive)	-119% (inactive)
COc1cccc(-c2csc3nc[nH]c(=O)c23)c1	517	4.9% (inactive)	-18.2% (inactive)	98.7	-72.4% (inactive)	97.9	-0.426 (inactive)	-3.4e-05 (inactive)	0.0038 (inactive)	8.62% (inactive)	2.24% (inactive)
CC(C)C(C(=O)Nc1ccc2c(c1)OCO2)N1C(=O)c2ccccc2C1=O (stereo not drawn)	696	-1% (inactive)	10.6% (inactive)	109	77.1% (active)	85	-0.411 (inactive)	-8.9e-05 (inactive)	0.00641 (inactive)	14.6% (inactive)	25.5% (inactive)
CCOc1ccc(OCC)c(NS(=O)(=O)c2ccc3c(c2)n(C)c(=O)c(=O)n3C)c1	291	-2.4% (inactive)	0.8% (inactive)	109	-27.6% (inactive)	107	-0.432 (inactive)	-4.6e-05 (inactive)	0.00533 (inactive)	10.9% (inactive)	13% (inactive)

— PubChem BioAssay
